assay: binders of probe aHhip on microarray, primary screen, stem cell growth factor project, biochemical, small-molecule microarray, fluorescence 635/667 (AID 1087); details: higher = more signal;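 further: score merges spot fluorescence at 667nm with spot signal to noise ratio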

Compound | composite z-score
Cc1ccc(S(=O)(=O)N2[C@@H](c3ccccc3)C(C(=O)O)=CC[C@H]2c2ccccc2)cc1 | 0.0854
CC[C@H]1C2=C3C(CC[C@H]4C(OC)OC[C@](C)([C@@H]34)N(C(=O)OC(C)(C)C)C2)C(CO)C1CO (stereo not given in full) | 0.0053
C=CCN1C(=O)[C@@]2(O[C@@H](CCn3cc([C@H](O)c4ccccc4)nn3)[C@H]([Si](C)(C)c3ccc(OC)cc3)[C@H]2C)c2cc(N3CCOC3=O)ccc21 | -0.0645
CO[C@@H]1COC(=O)CC=C[C@@H](C)[C@H](OC)COC(=O)CC=C[C@H]1C | -0.16
CCCC[C@H]1OB(O)C[C@H]2C1=C(COC)C[C@H]1C(=O)N(Cc3ccccc3)C(=O)[C@H]12 | 0.124
C=CC[C@@]1(C(=O)N2CCOCC2)N=C(c2ccc(OCCCO)cc2)O[C@@H]1c1ccccc1 | -0.712
COc1ccc([Si](C)(C)[C@@H]2[C@@H](CCO)O[C@]3(C(=O)N(Cc4ccc(NC(=O)[C@H](C)O)cc4)c4ccccc43)[C@H]2C)cc1 | -0.0618
COc1ccc([Si](C)(C)[C@H]2[C@H](CC(=O)N(CCO)Cc3ccccc3)O[C@@]3(C(=O)N(C)c4ccccc43)[C@@H]2C)cc1 | -0.21
NC(=O)[C@H]1[C@@H]2C(=O)O[C@@H](c3ccccc3)[C@@H](c3ccccc3)N2[C@@H](c2ccc(O)cc2)[C@]12C(=O)Nc1ccc(C#CCCO)cc12 | -0.251
CO[C@H]1O[C@H](CO)[C@@H](OC(=O)Nc2ccc3c(c2)OCO3)[C@H](OC(=O)Nc2ccccc2)[C@@H]1OC(=O)Nc1ccccc1 | -0.0994
